{"source": "the supplement of paper PMC8728848", "test_in_all_cases": "glycan array binding signal (z-score within array); higher = stronger binding", "key": {"Glc(a1-6)Glc(a1-6)Glc": {"tested_on": "Glc(a1-6)Glc(a1-6)Glc", "settings": "glycan notation: IUPAC condensed, linker removed", "method_in_brief": "(§1)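 Glycan array data came from 3228 arrays in the Consortium for Functional Glycomics database, and only arrays with an available protein sequence were kept. Glycan names were put into IUPAC-condensed notation, and columns mapping to the same glycan were averaged. The binding signal is a within-array Z-score, averaged across arrays of one protein sequence run at different concentrations or buffers and across linkers. A negative Z-score can be read as non-binding.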"}, "Glc(b1-6)Glc": {"tested_on": "Glc(b1-6)Glc", "settings": "glycan notation: IUPAC condensed, linker removed", "method_in_brief": "as §1"}, "GlcA(b1-3)Gal": {"tested_on": "GlcA(b1-3)Gal", "settings": "glycan notation: IUPAC condensed, linker removed", "method_in_brief": "as §1"}, "GlcA(b1-3)GlcNAc": {"tested_on": "GlcA(b1-3)GlcNAc", "settings": "glycan notation: IUPAC condensed, linker removed", "method_in_brief": "as §1"}, "[1]": {"tested_on": "GlcNAc(a1-4)Gal(b1-4)GlcNAc(b1-3)Gal(b1-4)Glc", "settings": "glycan notation: IUPAC condensed, linker removed", "method_in_brief": "as §1"}, "[2]": {"tested_on": "GlcNAc(a1-4)Gal(b1-4)GlcNAc(b1-3)Gal(b1-4)[Fuc(a1-3)]GlcNAc(b1-3)Gal(b1-4)[Fuc(a1-3)]GlcNAc", "settings": "glycan notation: IUPAC condensed, linker removed", "method_in_brief": "as §1"}, "Glc(b1-4)Glc": {"tested_on": "Glc(b1-4)Glc", "settings": "glycan notation: IUPAC condensed, linker removed", "method_in_brief": "as §1"}, "GalNAc(a1-3)GalNAc": {"tested_on": "GalNAc(a1-3)GalNAc", "settings": "glycan notation: IUPAC condensed, linker removed", "method_in_brief": "as §1"}, "GalNAc(a1-3)Gal": {"tested_on": "GalNAc(a1-3)Gal", "settings": "glycan notation: IUPAC condensed, linker removed", "method_in_brief": "as §1"}, "GalNAc(b1-3)GalNAc": {"tested_on": "GalNAc(b1-3)GalNAc", "settings": "glycan notation: IUPAC condensed, linker removed", "method_in_brief": "as §1"}, "Glc(a1-4)Glc": {"tested_on": "Glc(a1-4)Glc", "settings": "glycan notation: IUPAC condensed, linker removed", "method_in_brief": "as §1"}, "[3]": {"tested_on": "Glc(a1-6)Glc(a1-6)Glc(a1-6)Glc", "settings": "glycan notation: IUPAC condensed, linker removed", "method_in_brief": "as §1"}, "Gal6S(b1-4)Glc": {"tested_on": "Gal6S(b1-4)Glc", "settings": "glycan notation: IUPAC condensed, linker removed", "method_in_brief": "as §1"}, "[4]": {"tested_on": "GlcNAc(a1-3)Gal(b1-4)GlcNAc", "settings": "glycan notation: IUPAC condensed, linker removed", "method_in_brief": "as §1"}, "GalNAc(b1-6)GalNAc": {"tested_on": "GalNAc(b1-6)GalNAc", "settings": "glycan notation: IUPAC condensed, linker removed; mutation: R125K", "method_in_brief": "as §1"}, "[5]": {"tested_on": "GalNAc(b1-4)GlcNAc(b1-2)Man(a1-3)[GalNAc(b1-4)GlcNAc(b1-2)Man(a1-6)]Man(b1-4)GlcNAc(b1-4)GlcNAc", "settings": "glycan notation: IUPAC condensed, linker removed", "method_in_brief": "as §1"}, "[6]": {"tested_on": "GalNAc(b1-3)Gal(a1-4)Gal(b1-4)GlcNAc", "settings": "glycan notation: IUPAC condensed, linker removed", "method_in_brief": "as §1"}, "[7]": {"tested_on": "GlcNAc(a1-4)Gal(b1-4)GlcNAc(b1-3)Gal(b1-4)GlcNAc", "settings": "glycan notation: IUPAC condensed, linker removed", "method_in_brief": "as §1"}, "[8]": {"tested_on": "Glc(a1-4)Glc(a1-4)Glc(a1-4)Glc", "settings": "glycan notation: IUPAC condensed, linker removed", "method_in_brief": "as §1"}, "[9]": {"tested_on": "GlcNAc(a1-4)Gal(b1-4)GlcNAc(b1-3)Gal(b1-4)GlcNAc(b1-3)Gal(b1-4)GlcNAc", "settings": "glycan notation: IUPAC condensed, linker removed", "method_in_brief": "as §1"}}, "note": "Shown is part of a subset that was picked to be rich in the strongest signals."}
{"substance": "PILRa (Mus musculus), Q2YSF3", "values": [{"measurement": "glycan array binding signal (z-score)", "setting": "Glc(a1-6)Glc(a1-6)Glc", "value": -0.233}, {"measurement": "glycan array binding signal (z-score)", "setting": "Glc(b1-6)Glc", "value": -0.169}]}
{"substance": "Neurocan (Homo sapiens), O14594", "values": [{"measurement": "glycan array binding signal (z-score)", "setting": "GlcA(b1-3)Gal", "value": 0.453}, {"measurement": "glycan array binding signal (z-score)", "setting": "GlcA(b1-3)GlcNAc", "value": 10.5}, {"measurement": "glycan array binding signal (z-score)", "setting": "[1]", "value": -0.326}, {"measurement": "glycan array binding signal (z-score)", "setting": "[2]", "value": 4.73}]}
{"substance": "Regenerating Gene IV (Homo sapiens), Q9BYZ8", "values": [{"measurement": "glycan array binding signal (z-score)", "setting": "Glc(b1-4)Glc", "value": 5.46}]}
{"substance": "wLAT-1A (Homo sapiens), Q01650", "values": [{"measurement": "glycan array binding signal (z-score)", "setting": "GalNAc(a1-3)GalNAc", "value": 6.65}, {"measurement": "glycan array binding signal (z-score)", "setting": "GalNAc(a1-3)Gal", "value": 3.46}, {"measurement": "glycan array binding signal (z-score)", "setting": "GalNAc(b1-3)GalNAc", "value": 1.87}]}
{"substance": "C3b (Homo sapiens), P01024", "values": [{"measurement": "glycan array binding signal (z-score)", "setting": "Glc(a1-4)Glc", "value": -0.67}, {"measurement": "glycan array binding signal (z-score)", "setting": "Glc(b1-6)Glc", "value": 3.33}]}
{"substance": "Avaren (Actinomycete K97)", "values": [{"measurement": "glycan array binding signal (z-score)", "setting": "[3]", "value": -0.14}]}
{"substance": "MpAFP RI GFP (Marinomonas primoryensis)", "values": [{"measurement": "glycan array binding signal (z-score)", "setting": "GalNAc(a1-3)GalNAc", "value": -0.566}]}
{"substance": "6RG (Lolium perenne), B9U140", "values": [{"measurement": "glycan array binding signal (z-score)", "setting": "Gal6S(b1-4)Glc", "value": 0.084}, {"measurement": "glycan array binding signal (z-score)", "setting": "GalNAc(a1-3)Gal", "value": -0.395}, {"measurement": "glycan array binding signal (z-score)", "setting": "[4]", "value": -0.228}]}
{"substance": "Siglec-8 (Homo sapiens), Q9NYZ4", "values": [{"measurement": "glycan array binding signal (z-score)", "setting": "Gal6S(b1-4)Glc; mutation: R125K", "value": 0.06}, {"measurement": "glycan array binding signal (z-score)", "setting": "GalNAc(b1-6)GalNAc", "value": -0.055}, {"measurement": "glycan array binding signal (z-score)", "setting": "[1]", "value": -0.267}]}
{"substance": "CHT (Homo sapiens)", "values": [{"measurement": "glycan array binding signal (z-score)", "setting": "[4]; mutation: D138V, E140I", "value": -0.189}]}
{"substance": "HARE (Homo sapiens), Q8WWQ8", "values": [{"measurement": "glycan array binding signal (z-score)", "setting": "Gal6S(b1-4)Glc", "value": 0.81}]}
{"substance": "Aggrecan (Rattus norvegicus), NP_071526", "values": [{"measurement": "glycan array binding signal (z-score)", "setting": "[5]", "value": 0.017}, {"measurement": "glycan array binding signal (z-score)", "setting": "[2]", "value": 0.828}]}
{"substance": "PILRb (Mus musculus), Q2YSF2", "values": [{"measurement": "glycan array binding signal (z-score)", "setting": "[6]", "value": -0.074}, {"measurement": "glycan array binding signal (z-score)", "setting": "GalNAc(b1-3)GalNAc", "value": 0.288}, {"measurement": "glycan array binding signal (z-score)", "setting": "[7]", "value": 0.156}]}
{"substance": "CHI3L1 (Homo sapiens), P36222", "values": [{"measurement": "glycan array binding signal (z-score)", "setting": "[8]", "value": 0.48}, {"measurement": "glycan array binding signal (z-score)", "setting": "[3]", "value": 1.01}, {"measurement": "glycan array binding signal (z-score)", "setting": "Glc(a1-6)Glc(a1-6)Glc", "value": -0.073}, {"measurement": "glycan array binding signal (z-score)", "setting": "[9]", "value": -0.129}]}
